# Marburg entry: inhibitors of Marburg virus binding or entry into cells. Marburg virus pseudotype entry/binding inhibition, cell-based. 18,000 tested, 6.5% active. Potency, µM (highest dose often 49.2 µM), for inactives: at the top dose activity change, negative = inhibition, hits mostly inhibitors
# LASV entry inh: Lassa virus entry inhibition; 18,000 tested, 4.1% active; Lassa virus pseudotyped entry inhibition, cell-based qHTS; Potency, µM (highest dose often 49.2 µM), for the others: at the highest dose activity change, negative = inhibition, usual class: inhibitors
# * = called active by the depositor; ? = inconclusive; . = no result given; ! = not active in a repeat; [ ] = dose if it differs, or a comment. Only some compounds are listed: those with a hit (about 8.6% of all), similar ones and a draw of the others. Calls come from the whole dose curve; tested in HEK293 cells. % is set by controls: 0 for no effect and ±100 for the full control effect; potency is the fitted concentration of half-maximal effect.
SMILES,Marburg entry,LASV entry inh
COC(=O)C1=C(C)N(Cc2ccccc2)C(=NCCc2cccnc2)NC1c1ccccc1 (centres undefined),-11%[8.59 µM],6%[8.59 µM]
COc1ccccc1N1CCN(CCCCNC(=O)c2ccc3ccccc3c2)CC1,-27%[17.8 µM],4%[17.8 µM]
CCN1CCCC1CNC(=O)c1cc(S(N)(=O)=O)ccc1OC (centres undefined),3%,17%
CC(C)C[C@@H]1COc2cccc(NN3CCN(C)CC3)c2S(=O)(=O)N1,-4%,8%
COc1ccc(C=CNC(=O)Cc2ccc(OC)c(OC)c2)cc1,24%[8.59 µM],-6%[8.59 µM]
CCCCCCCCN=C(N)c1ccc(C(=O)OCC2CCCCC2)cc1,2.8µM*,13µM*
Oc1ccc(OCc2ccccc2)cc1,-25%[17.8 µM],?
CCCNC(=O)OC[C@H]1O[C@H](CCON=Cc2ccc(C(=O)N3[C@H](C(=O)OC)CC[C@H](C)[C@@H]3c3ccc(C)cc3)cc2)C=C[C@H]1Oc1ccc(OC)cc1,-28%[8.59 µM],.
COc1ccc([C@H]2O[C@@H](c3ccc(OC)c(OC)c3)[C@H](C)[C@@H]2C)cc1OC,6%,-5%
CNCCC=C1c2ccccc2CCc2ccccc21,10µM*,32µM*
CCN1C(N(C)CCc2ccc(Br)cc2)=NC(c2ccccc2)C(C(=O)OC)=C1C (centres undefined),?,0%[8.59 µM]
CC(CCN1CCCCc2nc(C)c(C)cc21)=NO[C@H](C)CN1CCCc2nc(C)c(C)cc21,?,-12%[8.59 µM]
C[C@H](Cc1ccccc1)Nc1ncnc2c1ncn2[C@@H]1O[C@H](CO)[C@@H](O)[C@H]1O,35%,13%
Cc1cc(=O)c2c(O)c3c(O)cc(=O)c4c3c3c(cc(O)c1c23)C(C)(C)C=4O,6.3µM*,6.3µM*
C[C@@H]1CC[C@H]2C(=O)N(Cc3ccccc3)C[C@@H](O)CN2[C@@H]1c1cccc(Br)c1,-22%[8.59 µM],.
CCC[C@H]1CN(c2ccc(Br)cc2)C(=O)[C@H]1CC(=O)Nc1ccccc1,?,-23%
COc1ccc(CCN(C)CCc2ccc(OC)c(OC)c2)cc1OC,-29%,-13%
CCCCCCCCNC(C)C(O)c1ccc(SC(C)C)cc1 (centres undefined),?,11µM*
CCN(CC)CCNc1ccc(CO)c2sc3ccccc3c(=O)c12,11µM*,3%[17.8 µM]
O=C(NCc1nnc2n1CCN(Cc1cc(F)cc(F)c1)CC2)c1cccc(F)c1,5µM*,?
C[C@]12CC[C@@H]3c4ccc(O)cc4CC[C@H]3[C@@H]1CCC2=O,16%,32µM*!
C[C@@H]1CC2=CCCC2[C@]2(O1)C(=O)N(Cc1ccc(Br)cc1)c1cccc(Br)c12 (some centres undefined),-25%[8.59 µM],.
COc1ccccc1N1CCN(CCCCNC(=O)c2ccc(-c3ccc(C(C)=O)cc3)cc2)CC1,?,11%
CCOC(=O)C1(C(=O)OCC)CC2=C(C=CC3=C(C=C2)CC(C(=O)OCC)(C(=O)OCC)C3)C1,6%[8.59 µM],-21%[8.59 µM]
CCCCCCCCCCCCCCCCCCNC(=O)OC1CCN(C(=O)OC[C@H](COC(=O)N(Cc2cccc[n+]2CC)C(=O)c2ccccc2OC)OC)CC1,11µM*,13µM*
SMILES,Marburg entry,LASV entry inh
CCN1C(=O)c2ccccc2C1Nc1ccc(OCCN2CCCCC2)cc1 (centres undefined),-23%,-10%
CC(=C\c1ccccc1)/C=C1/SC(=S)N(CC(=O)O)C1=O,-17%,-20%
COc1ccc(-c2[nH]ncc2CN2CCOc3c(cc(-c4cccc(OC)n4)cc3OC)C2)cc1,-3%,-12%
C=CC1CC2C=CCOP(=S)(O1)O2 (centres undefined),-23%,29%
CC1(C)C(=O)C=C[C@@]2(C)C1=C(O)C(=O)[C@@]1(C)C2CC[C@@]2(C)C(c3ccoc3)C[C@H]3O[C@@]321 (some centres undefined),5µM*,11µM*
Clc1ccc(-c2nn3ncccc3c2-c2ccnc(Nc3ccccc3)n2)cc1,6.3µM*,.
COC[C@@H](O)[C@H]1OCc2ccccc2[C@H]1C=Cc1ccccc1,7%[8.59 µM],-2%[8.59 µM]
COC(=O)CC=C1c2ccccc2OC[C@@H](OC)[C@H]1C,2%[8.59 µM],-25%[8.59 µM]
C=CC1CC(C=C)OP(=O)(OC[C@H](C)[C@@H](O[Si](C)(C)C(C)(C)C)[C@@H](C)C=C)O1 (some centres undefined),49%,17%
COC(C)(C)CCCC(C)C/C=C/C(C)=C/C(=O)OC(C)C (centres undefined),15%,14µM*!
COC(=O)[C@@]1(C)CCC[C@@]2(C)c3ccc(O)c(C(C)C)c3CCC21 (some centres undefined),13µM*,11µM*
CCOC(=O)CN1C(=O)[C@]2(OCCC=C[C@@H]2C)c2cc(OC)ccc21,13%[8.59 µM],-2%[8.59 µM]
C[C@@H]1[C@@H](c2ccccc2)Oc2c(Cl)cccc2S(=O)(=O)N1Cc1cccc(F)c1,-45%,-18%
CCS(=O)(=O)NCc1c(C)ncc2c1CCN(C(=O)c1csc(-c3cccs3)n1)C2,4%,-23%
CC1(C)CN(C2CCCCC2)C(=O)[C@@H]1CC(=O)Nc1ccc(Br)cc1,9%,-28%
COc1cc(C=C2CCC/C(=C\c3ccc(O)c(OC)c3)C2=O)ccc1O,?,32µM*
CCC(C)c1cc([N+](=O)[O-])cc([N+](=O)[O-])c1OC(=O)OC(C)C (centres undefined),?,18µM*
COCCN1C(=O)N(C)C(c2ccccc2)C(C(C)=O)=C1C (centres undefined),?,-18%[8.59 µM]
Cc1ccc(C(=O)OC[C@H]2O[C@H](Cl)C[C@H]2OC(=O)c2ccc(C)cc2)cc1,1%[8.59 µM],-6%[8.59 µM]
Nc1nc(N)c2nc(CNc3ccc(C(=O)N[C@@H](CCC(=O)O)C(=O)O)cc3)cnc2n1,-5%,2%
O=C(c1ccc(F)cc1)C1CCN(CCn2c(=O)[nH]c3ccccc3c2=O)CC1,?,-5%
O=C1[C@@H]2[C@H]3[C@H](O)[C@H](O)CC(=NOC[C@@H](O)COCc4ccco4)[C@@H]3CC[C@H]2C(=O)N1Cc1ccccc1,-4%[8.59 µM],-2%[8.59 µM]
CN1CCN(c2nc(-c3cccc(NS(C)(=O)=O)c3)nc3ccccc23)CC1,-29%,22%
O=C1C[C@@H](c2ccccc2)[C@H](c2ccc(Br)cc2)O1,-17%[8.59 µM],-19%[8.59 µM]
O=C(Nc1ccc(/C=C/c2ccc(NC(=O)c3cc(S(=O)(=O)O)c4cccnc4c3O)cc2S(=O)(=O)O)c(S(=O)(=O)O)c1)c1cc(S(=O)(=O)O)c2cccnc2c1O,3.5µM*,3%
SMILES,Marburg entry,LASV entry inh
CN1C[C@H](C(=O)N[C@@]2(C)O[C@@]3(O)C4CCCN4C(=O)C(Cc4ccccc4)N3C2=O)C[C@H]2c3cccc4[nH]cc(c34)C[C@H]21 (some centres undefined),-22%,-10%
Oc1ccc2c3c1O[C@H]1c4oc5ccccc5c4C[C@]4(O)[C@H](C2)N(CC2CC2)CC[C@@]314,28µM*,28µM*
COc1cc(C=NNc2ncnc3c2cnn3-c2ccccc2)ccc1O,14µM*,?
COC(=O)[C@H]1CC=C[C@H]2CCN(Cc3ccc(Cl)c(Cl)c3)C(=O)[C@@H]12,-26%,-22%
COC(=O)C1=C(C)N(Cc2ccccc2)C(=NCc2ccccc2)NC1c1ccccc1 (centres undefined),?,29%[8.59 µM]
CN(C)CCOC(=O)COc1ccc(Cl)cc1,-11%,-3%
C[C@H]1[C@@H](c2ccccc2)Oc2c(Cl)cccc2S(=O)(=O)N1Cc1cccc(Cl)c1,?,-28%
COc1ccc([C@]23Cc4c(ccc5ccccc45)[C@H](O2)c2c(cc(-c4ccccc4)oc2=O)O3)cc1,40%[8.59 µM],25%[8.59 µM]

# Bioassay records as filed in PubChem.
